Experimental data as given in PubChem BioAssay.
Activity calls are given as the source filed them.

What was measured:
[1] = biological target: Albumin (Bos taurus) (UniProt P02769); test: compounds binding labelled BSA control protein – biochemical, small-molecule microarray, Alexa647 label, 635/667 nm fluorescence, artefact control for SMM control protein annotation, profiling panel (AID 1118); conditions: BSA-A647 binding, fluorescence 635 nm, higher = more signal;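 also: score merges 667 nm emission intensity and signal-to-noise per printed compound spot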
[2] = probe aXIP binding to arrayed compounds – biochemical, NeuroSMM set, 635/667 nm fluorescence, primary screen (AID 1119); conditions: small-molecule microarray, higher = more signal, called active from +8 up or from −8 down;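 also: probe is the protein aXip251-270 applied at 1 µg/mL to compound-printed slides; binding of probe to printed compounds measured as 667 nm fluorescence plus signal to noise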
[3] = probe aNOTCH3 binding on compound microarray – biochemical, small-molecule microarray, 635/667 nm fluorescence, primary screen (AID 1120); conditions: higher = more signal;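 also: probe is a biotin-tagged antibody raised against NOTCH3 rather than NOTCH3 protein; score merges spot fluorescence near 667 nm with spot signal to noise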
[4] = probe aNOTCH2 binding on compound microarray – biochemical, small-molecule microarray, 635/667 nm fluorescence, primary screen (AID 1121); conditions: higher = more signal;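 also: score merges feature fluorescence read at 667 nm with its signal to noise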
[5] = biological target: Carbonic anhydrase 2 (Homo sapiens) (UniProt P00918); test: compounds binding carbonic anhydrase 2 – biochemical, small-molecule microarray, Alexa647-labelled CAII, profiling panel (AID 1122); conditions: CAII-A647 binding fluorescence, higher = more signal
[6] = COS7 lysate on small-molecule microarray, probe aHis, 635 nm (AID 1123); conditions: COS7 cell lysate, fluorescence, higher = more signal;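 also: z-score combines 667nm fluorescence intensity with signal-to-noise per printed compound spot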
[7] = probe aLAP1 signal on lysate-treated microarray – cell lysate, small-molecule microarray, COS7 lysate, primary screen (AID 1124); conditions: probe aLAP1, fluorescence, higher = more signal;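 also: lysate comes from COS7 cells expressing LAP1 and is applied at 0.3 µg/mL; score merges spot fluorescence near 667 nm with signal-to-noise over triplicate slides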
[8] = system: Sam68 (KHDRBS1); test: compounds binding KHDRBS1 protein – biochemical, small-molecule microarray, 635 nm fluorescence, primary screen (AID 1125); conditions: higher = more signal;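 also: score merges 667 nm channel intensity with signal to noise over triplicate slides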
[9] = system: Chordin-like protein 2 (CHRDL2); test: compounds binding chordin-like 2 – biochemical, small-molecule microarray, 635 nm fluorescence, primary screen (AID 1126); conditions: fluorescence 635 nm, higher = more signal;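 also: printed compound slides probed with Chrdl2 protein at 4 µg/mL for 1 h at 4 C; score merges 667 nm emission intensity with signal to noise over three replicate slides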
[10] = biological target: Concanavalin-A (Canavalia ensiformis) (UniProt P02866); test: compounds binding concanavalin A lectin – biochemical, small-molecule microarray, Alexa647 label, 635 nm, artefact control for SMM control protein annotation, primary screen (AID 1127); conditions: ConA-A647 binding fluorescence, higher = more signal;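 also: z combines 667 nm emission intensity with signal-to-noise across three replicate slides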
Chain of Concanavalin-A (Canavalia ensiformis) (P02866 whole entry, looked up): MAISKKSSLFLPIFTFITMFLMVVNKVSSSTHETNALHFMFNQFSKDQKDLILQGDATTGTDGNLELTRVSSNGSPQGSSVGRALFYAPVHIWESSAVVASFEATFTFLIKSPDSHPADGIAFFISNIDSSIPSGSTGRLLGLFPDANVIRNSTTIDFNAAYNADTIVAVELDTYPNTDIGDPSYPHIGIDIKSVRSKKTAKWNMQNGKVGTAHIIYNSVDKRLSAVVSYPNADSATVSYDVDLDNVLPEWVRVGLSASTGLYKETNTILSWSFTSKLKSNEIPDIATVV

Chain of Albumin (Bos taurus) (P02769 whole entry, looked up): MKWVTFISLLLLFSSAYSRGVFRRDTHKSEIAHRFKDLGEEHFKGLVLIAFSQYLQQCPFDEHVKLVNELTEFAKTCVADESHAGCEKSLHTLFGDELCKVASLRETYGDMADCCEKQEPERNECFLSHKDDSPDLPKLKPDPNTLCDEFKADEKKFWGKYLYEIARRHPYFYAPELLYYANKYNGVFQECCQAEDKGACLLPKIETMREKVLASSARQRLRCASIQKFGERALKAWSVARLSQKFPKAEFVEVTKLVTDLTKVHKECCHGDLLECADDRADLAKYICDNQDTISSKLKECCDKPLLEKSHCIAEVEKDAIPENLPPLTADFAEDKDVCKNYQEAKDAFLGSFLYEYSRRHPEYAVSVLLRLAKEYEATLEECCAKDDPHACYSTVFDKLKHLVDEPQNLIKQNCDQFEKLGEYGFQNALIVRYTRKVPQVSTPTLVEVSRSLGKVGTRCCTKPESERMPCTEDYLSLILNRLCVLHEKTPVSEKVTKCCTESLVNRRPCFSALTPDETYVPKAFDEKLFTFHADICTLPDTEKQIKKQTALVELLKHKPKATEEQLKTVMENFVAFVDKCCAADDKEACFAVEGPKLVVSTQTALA

Compound	composite z-score [1]	composite Z-score [2]	composite z-score [3]	composite z-score [4]	composite z-score [5]	composite z-score [6]	composite z-score [7]	composite z-score [8]	composite z-score [9]	composite z-score [10]
O=C(NCC(F)(F)F)[C@@H]1c2ccccc2C(=O)N(Cc2ccccc2Cl)[C@H]1c1ccc(CO)cc1	-0.288	-0.152 (inactive)	-0.48	-0.182	0.761	0.546	1.03	-1.35	-0.584	-0.907
CSCC[C@@H]1NC(=O)CC=C[C@@H](C)COC(=O)[C@H](CCSC)NC(=O)CC=C[C@@H](C)COC1=O	-0.767	0.559 (inactive)	-0.205	-0.135	-0.342	-0.45	-0.524	-0.32	1.39	-0.796
CCCC[C@H]1OB(O)C[C@H]2C1=C(COC)C[C@H]1C(=O)N(Cc3ccccc3)C(=O)[C@H]12	0.11	-0.328 (inactive)	0.0727	-0.182	0.606	0.0082	0.102	0.252	-0.0765	0.106
CCCC=C(CCC)[C@@H](NC(=O)c1ccccc1)c1ccccc1	-0.399	0.108 (inactive)	0.0191	-0.0633	-0.247	0.341	0.139	-0.452	-0.768	-0.604
O=C1C[C@@](C(=O)NC2CC2)(c2ccc([N+](=O)[O-])cc2)[C@@H](c2ccc(CO)cc2I)N1CC12CC3CC(CC(C3)C1)C2	-0.344	0.381 (inactive)	0.0538	-0.19	0.473	1.64	2.12	1.12	0.224	1.1
Cc1ccc(S[C@]2(C(=O)NC3CC3)CC(=O)N(Cc3cc(C(F)(F)F)cc(C(F)(F)F)c3)[C@@H]2c2ccc(CO)cc2)cc1	0.371	-0.421 (inactive)	-0.0345	-0.169	0.375	0.42	1.13	0.792	0.115	0.633
CCOC(=O)[C@H]1C/C=C/C[C@H](C(=O)OCC)C(=O)O[C@H]2[C@@H](OC)O[C@H](CO)[C@@H](OC(=O)Nc3ccc(Br)cc3)[C@@H]2OC1=O	0.827	0.285 (inactive)	-0.122	-0.0863	0.516	2.22	0.704	1.3	-0.12	1.09
CC(c1ccccc1)C(O)C1C=CC2C(=O)N(C)C(=O)C2N1N(c1ccccc1)c1ccccc1 (stereo not given)	0.867	0.543 (inactive)	0.207	0.0605	0.507	1.57	0.19	0.431	-0.852	-0.597
COc1cccc([C@@H]2[C@@H](C)CC[C@H]3C(=O)N4[C@H](c5cccc(OC)c5)[C@@H](C)CC[C@H]4C(=O)N23)c1	0.447	-0.155 (inactive)	0.0193	-0.0262	0.35	0.69	1.06	0.656	0.811	0.0858
C=C(COC)/C(=C/C[C@@H](OC(=O)c1ccncc1)c1ccc(OCCO)cc1)c1cc(C(=O)OC)ccc1OC	0.655	0.345 (inactive)	0.0631	-0.0784	0.655	1.61	0.482	1.3	-0.0659	1.06
C=CCC(OC(C)=O)[C@@H]1[C@@H](N(Cc2cccc3ccccc23)C(=O)Cc2ccc(F)cc2)c2cc(OCCCO)ccc2N1C(=O)Cc1ccc2ccccc2c1 (stereo not given in full)	0.0257	-0.227 (inactive)	-0.0881	-0.0194	-0.117	0.293	-0.27	-0.146	-0.214	-1.5
CC(C)(C)OC(=O)CC[C@@]1(C(=O)NCc2ccccc2)N=C(c2ccc(OCCCO)cc2)O[C@@H]1c1ccccc1	0.974	-0.216 (inactive)	0.132	0.09	0.655	2.91	0.494	1.3	-0.416	1.18
COCCCNC(=O)[C@@]1(Sc2ccc(C)cc2)CC(=O)N(Cc2cc(C(F)(F)F)cc(C(F)(F)F)c2)[C@@H]1c1ccc(CO)cc1I	-0.306	0.297 (inactive)	-0.227	-0.133	0.85	0.57	-0.874	-0.955	-1.19	-0.82
[N-]=[N+]=NCc1ccccc1C[C@@]1(C(=O)N2CCOCC2)N=C(c2ccc(OCCCO)cc2)O[C@@H]1c1ccccc1N=[N+]=[N-]	1.02	-0.188 (inactive)	0.402	0.0753	0.771	2.48	0.358	1.3	-1.07	1.18
O=C1c2ccccc2[C@](Cc2ccccc2I)(C(=O)NCc2ccccc2)[C@H](c2ccc(CO)cc2)N1Cc1ccccc1C(F)(F)F	0.609	-0.342 (inactive)	-0.253	-0.11	0.631	1.37	0.595	0.514	-1.84	-0.32
CCOC(=O)C[C@H]1[C@H](OC(=O)Cc2ccc3c(c2)OCO3)[C@@H](NC(=O)CC(C)C)c2cc(OCCCO)ccc2N1C(=O)c1ccccc1	0.842	0.312 (inactive)	-0.0682	0.0972	0.186	0.41	-0.0777	0.562	0.133	-1.14
COC(=O)c1c(CC[C@@H](CO)NC(=O)N[C@H](Cn2cc(-c3cncn3C)nn2)C(C)C)oc(C(C)=O)c1C(=O)OC	0.697	0.24 (inactive)	-0.0647	-0.11	0.514	0.651	0.203	1.27	0.0779	1.07
O=C1NC(=O)C2C1C=CC(C(O)C=Cc1ccc([N+](=O)[O-])cc1)N2Nc1ccccn1 (stereo not given)	-0.0573	1.28 (inactive)	0.0104	0.0337	0.863	1.4	1.07	-0.257	1.39	0.367
CC(C)N1CC=CC23O[C@@H]4/C=C\CCCOC(=O)C4[C@H]2C(=O)N(CCCCCO)[C@@H]3C1=O (stereo not given in full)	-1.71	-0.0102 (inactive)	-0.448	-0.169	0.945	-0.0414	0.64	-1.74	-1.9	-1.26
O=C/C=C/c1ccc(/C=C/c2ccccc2)cc1	-0.435	-0.738 (inactive)	-0.25	-0.175	-0.147	-0.792	0.103	-1.22	0.95	-0.342
[N-]=[N+]=Nc1ccccc1C[C@@]1(C(=O)N2CCOCC2)N=C(c2ccc(OCCCO)cc2)O[C@@H]1c1ccccc1N=[N+]=[N-]	0.873	0.997 (inactive)	0.121	-0.0286	0.467	1.24	0.0649	1.33	-0.338	1.1
COC(=O)[C@@]1(Cc2ccccc2)[C@H]2c3cc(C(=O)N4CCCC4)n(CCN4CNCC4=O)c3C[C@H]2CN1C(=O)c1ccccc1	0.963	0.0178 (inactive)	0.119	-0.173	0.924	3.04	0.808	0.28	-0.634	1.2
C=CCC(OC(C)=O)[C@@H]1[C@@H](N(Cc2cccc3ccccc23)C(=O)c2ccc(C)cc2)c2cc(OCCCO)ccc2N1C(=O)c1ccc(-c2ccccc2)cc1 (stereo not given in full)	-0.0575	-0.0961 (inactive)	0.102	-0.0398	0.507	0.143	-0.105	-0.087	0.114	-0.227
